Results published in PubChem BioAssay (EPA / NIEHS).
The source made the active and inactive calls. Rule for the calls: active = hit-call score of the fitted dose curve at least 0.9, where 1 is the maximum; inactive = score below 0.9.

assay: APR_HepG2_MicrotubuleCSK_24hr: Apredica 24-hour HepG2 Assay for Microtubule CSK Stabilty (AID 2282909); conditions: HepG2 microtubule cytoskeleton imaging, actives raise or lower the signal
Experimental: APR_HepG2_24hr is a cell-based, multiplexed-readout assay that uses HepG2, a human liver cell line, with measurements taken at 24 hours after chemical dosing in a 384-well plate.APR_HepG2_MicrotubuleCSK_24hr is one of 10 assay component(s) measured or calculated from the APR_HepG2_24hr assay. It is designed to make measurements of protein conformation, a form of conformation reporter, as detected with fluorescence intensity signals by HCS Fluorescent Imaging technology.Data from the assay component APR_HepG2_MicrotubuleCSK_24hr was analyzed into 1 assay endpoint. This assay endpoint, APR_HepG2_MicrotubuleCSK_24hr, was analyzed with bidirectional fitting relative to DMSO as the negative control and baseline of activity. Using a type of conformation reporter, measures of protein for gain or loss-of-signal activity can be used to understand the signaling at the cellular-level. Furthermore, this assay endpoint can be referred to as a primary readout, because this assay has produced multiple assay endpoints where this one serves a signaling function. To generalize the intended target to other relatable targets, this assay endpoint is annotated to the cell morphology intended target family, where the subfamily is cell conformation.
Cells were treated with dimethyl sulfoxide (DMSO) as a solvent control at a final concentration of 0.5% v/v or with compounds in DMSO with a resulting final DMSO concentration of 0.5% v/v. Compound treatment was done at concentrations of 0.39, 0.78, 1.56, 3.12, 6.24, 12.5, 25, 50, 100, and 200 uM in duplicate on each plate. Cells were treated with compounds for 1, 24, or 72 hr. Carbonyl […] m-chloro-phenylhydrazone (CCCP) and taxol were used as positive controls for mitochondrial function and cytoskeletal stability, respectively; DMSO served as the negative control for this experiment. Cells were fixed by the direct addition of 50 uL formaldehyde in Hank's Balanced Salt Solution (HBSS) to a final concentration of 3.7%. After incubation in the fixation medium for 30 min at room temperature (293-298 K), cells were rinsed twice with HBSS and treated with cell permeabilization buffer (16 uL of 0.5% Triton X-100) for 10 min at room temperature (293-298 K) before labeling. For mitochondrial membrane potential and mitochondrial measurements, pre-fixed cells were incubated with 50 uL of MitoTracker Red CMXRos (Invitrogen) at a concentration of 250 nM for 30 min before fixation. In the remaining cases, post-fixed cells were labeled by incubation with a multiplexed mixture of primary antibodies in HBSS for 60 min at room temperature (293-298 K) to detect immunoreactivity of c-Jun (1:500), phospho-histone H3 (1:100), phospho-histone H2A.x (1:200), p53 (1:400), alpha-tubulin (1:200) and Hoechst 33342 (2 ug/mL). Cells were labeled for multiplexed imaging on two separate plates: a) Hoechst 33342, MitoTracker Red, phospho-histone H3, and alpha-tubulin, and b) Hoechst 33342, phospho-histone H2A.x, and c-Jun. A final rinse with HBSS (50 uL) was performed before analysis. The primary and secondary antibodies for the proteins were phospho-histone H3 (rabbit anti-phospho-histone H3 and FITC-donkey anti-rabbit IgG), phospho-histone H2A.x (mouse anti-phospho-histone H2A.x and FITC-donkey anti-mouse IgG), c-Jun (rabbit anti-phospho-c-Jun and Cy3-donkey anti-rabbit IgG), p53 (sheep anti-p53 and Cy5-donkey anti-sheep IgG), alpha-tubulin (mouse anti-alpha-tubulin and Cy5-donkey anti-mouse IgG). These antibodies are available as the CellCiphr HepG2 assay kit (Millipore).Digital images of each well were captured using a Cellomics ArrayScan VTI (Thermo Scientific Cellomics) (0.8 NA objective, 0.63x optical coupler, and XF-93 filter set) at 20x magnification. The images were acquired using the autofocus feature of the ArrayScan instrument, which entails the following steps. First, the camera focuses on channel 1 (Hoechst 33342), where nuclei are identified. Second, a Z offset of 1 um is used for capturing mitochondria (MitoTracker Red). […]

Structure (SMILES) | AC50 | outcome
Oc1cc(Cl)c(Cl)cc1Cl | 41.8 µM (active) | –
CN(C)C(=S)S | – | inactive
O=C(N[C@H]1CN2CCC1CC2)c1ccc2c(c1)OCCO2 | – | inactive
N#Cc1cccnc1 | – | inactive
O=C(O)C1(c2ccc3c(c2)OC[C@H](Cc2ccc(-c4ccccc4)cc2)[C@H]3O)CCCC1 | – | inactive
Clc1cccc(Cl)c1 | – | inactive
COc1ccccc1N | – | inactive
Cc1cc(C)cc(C)c1 | – | inactive
CC(C)(C)c1ccccc1O | – | inactive
OCCN(CCO)CCO | – | inactive
CC(C)O.CC(C)O.OCCN(CCO)CCO.OCCN(CCO)CCO.[Ti] | – | inactive
CCCCCCCCCCCCc1cccc(S(=O)(=O)O)c1 | – | inactive
Clc1cccc(Cl)c1Cl | – | inactive
